Screening results deposited in PubChem by The Scripps Research Institute Molecular Screening Center.
The sample as a whole holds a higher share of hits than the screen did.
TTR transcr act: increases transthyretin transcription | SH-SY5Y TTR promoter Gaussia luciferase, luminescence; 100% = recombinant luciferase protein wells | activation, % at 16.7 µM | 92,000 tested, 1.3% active;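 active = activation above the mean of all tested compounds plus 3 SD, cut at about 9.5% in these data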;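 note: cells exposed to compounds for one day before reading; 0% = median of all test compound wells on the plate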
TTR inh HuH7: decreases TTR transcription in HuH7 cells in activator counter-screen; AID 1117279; shares compounds with TTR transcr act; HuH7 TTR promoter-Gaussia luciferase reporter, luminescence; inhibition, % at 16.7 µM; 1,100 tested, 4% active;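 active = average inhibition above the solvent-only control wells' mean plus 3 SD, cut at about 15% in these data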;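 note: 0% = cells with DMSO only and 100% = cells with inhibitor control FD; inhibitors lower well luminescence so higher value means more inhibition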
TTR up confirm: human TTR transcription activation, confirmation | shares compounds with TTR transcr act | SHSY5Y TTR promoter Gaussia luciferase, luminescence; 100% = purified Lucia enzyme wells, no cells | activation, % at 16.7 µM | 1,100 tested, under 10 active;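 active = mean activation above a set limit taken from the earlier primary screen, cut at about 11% in these data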;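 note: 0% = DMSO-treated cells and 100% = recombinant Lucia luciferase without cells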
* marks the source's active call; other numbers are inactive results.

SMILES	TTR transcr act	others
O=C(NCCc1ccccc1)OCc1cn(Cc2ccccc2Cl)nn1	1
C[N+](C)(C)CCCNC(=O)c1ccc(/C=N/O)nc1	20*	TTR inh HuH7=-7;TTR up confirm=1
Cc1ccccc1CN1CCCCC(NC(=O)C2CCCC2)C1=O (stereo not given)	0
COc1ccccc1Nc1nnc(SCC(=O)Nc2cc(C)on2)s1	10
S=c1[nH]nc(-c2ccccc2)n1Cc1ccccc1	6
COC(CNC(=O)[C@H](Cc1c[nH]c2ccccc12)NC1(C(=O)NC(c2ccccc2)c2ccccc2)CCCCC1)OC	-3
CCC[C@H]1[C@@H](OC(=O)NCc2ccc(Cl)cc2)CC[C@@]23CCCN2C(=O)CCC[C@@H]13	1
CCOC(=O)[C@]12CCCC3=C1N(CCC3)C(=O)[C@@H](CC(=O)N1CCOCC1)C2	0
CCCCCCCCN1C(=O)[C@@H](CC(=O)NCC23CC4CC(CC(C4)C2)C3)C[C@@]2(C(=O)OC)C1=C[C@H](C(C)C)O[C@@H]2C1CC1	1
COC(=O)[C@]12C[C@H](CC(=O)N3CCCC3)C(=O)N(Cc3ccc(Cl)cc3Cl)C1=C[C@H](C(C)C)O[C@@H]2C1CC1	-1
CCCCCNC(=O)C(C)Sc1ccc(Cl)cc1 (stereo not given)	2
COc1ccc(OC)c(CN2C(=O)CSCC2(C)c2nnnn2C2CCCC2)c1 (stereo not given)	6
CCCC1CCC2(CC1)CCC2OC(=S)Nc1ccc(Br)cc1 (stereo not given)	0
O=C(NCc1cccs1)c1csc([C@@H]2C[C@H](O)[C@@H](CO)O2)n1	2
O=C(COC(=O)Cc1ccc(S(=O)(=O)N2CCOCC2)s1)Nc1ccc(F)cc1F	0
CC(C)(O)C(O)COc1c2ccoc2cc2oc(=O)ccc12 (stereo not given)	3
CCc1ccc(-n2nc3ccc(NC(=O)c4ccc5c(c4)OCO5)cc3n2)cc1	14*	TTR inh HuH7=-2;TTR up confirm=0
CCOC(=O)N1CCN(C(=O)C[C@H]2C[C@@]3(C(=O)OC)C(=C[C@H](COCc4ccccc4)O[C@@H]3C)N(Cc3ccccc3)C2=O)CC1	1
O=C(CSc1cccc[n+]1[O-])Nc1ccc(Cl)cc1F	11*	TTR inh HuH7=-10;TTR up confirm=1
CCCCNCc1cc(OCC)c(OCC(N)=O)cc1Br	18*	TTR inh HuH7=-5;TTR up confirm=2
O=C(OCC(=O)N1CCN(c2ccccc2)CC1)c1ccc(O)cc1O	15*	TTR inh HuH7=-25;TTR up confirm=0
O=C(OCC#CCSc1nnc(-c2cccc(F)c2)o1)c1ccc(F)cc1	-1
Clc1ccc(OCCOc2ccc(Br)nc2Br)c(Cl)c1	1
COc1ccc(-n2cnnc2SCC(=O)NCc2cccs2)cc1	3
O=C(COC(=O)CNC(=O)c1ccco1)Nc1ccc(Cl)cn1	-2
SMILES	TTR transcr act	others
COCCCNC(=O)C[C@H]1C[C@@]2(C(=O)OC)C(=C[C@H](C(C)C)O[C@@H]2C2CC2)N(Cc2ccc(Cl)cc2Cl)C1=O	-1
CC1(c2nnnn2Cc2ccccc2)CCC(=O)N1CCc1c[nH]c2ccccc12 (stereo not given)	-1
CC(=O)NC1(C(F)(F)F)C(=O)N(Cc2ccccc2)C2=C1C(=O)CC(C)(C)C2 (stereo not given)	-1
COc1nc(-c2ccccc2)ncc1S(=O)(=O)c1ccccc1	1
CC(C)(C)OC(=O)N1CCC(N[C@@H](Cc2c[nH]c3ccccc23)C(=O)NCC(c2ccccc2)c2ccccc2)(C(=O)NC2CCCCC2)CC1	-2
C=CCNCCCCOc1ccc(OCc2ccccc2)cc1	1
CCOC(=O)c1cnn(-c2ccccc2)c1NC(=O)c1ccccc1	-1
C#CCOCCOCCOCCNc1nc(N2CCN(C(=O)[C@H](CCCCN)n3cc([C@@H](N)C(C)CC)nn3)CC2)nc(N2CCN(C(=O)[C@H](CCCCN)n3cc([C@@H](N)C(C)CC)nn3)CC2)n1 (stereo not given in full)	0
c1ccc(CNc2nc3ccccc3[nH]2)cc1	9.9*	TTR inh HuH7=-4;TTR up confirm=1
COc1ccc(/C=C(/C#N)C(=O)Nc2cc(C)ccc2C)cc1C(=O)O	-1
Cc1ccc(NC(=O)OC2CC3CC2[C@H]2CCCCN2[C@H]3Cc2ccccc2)cc1 (stereo not given in full)	0
Cc1ccccc1CN1CCCCC(NC(=O)c2cc(-c3ccccc3)no2)C1=O (stereo not given)	4
COc1ccccc1CNC(=O)N1CCN(S(=O)(=O)c2ccccc2)CC1	-1
Cc1ccc(-c2c(NC(=O)Nc3ccc(F)cc3)nc3ncccn23)cc1	-2
CSCC(=O)Nc1cc(C)on1	8
Cc1ccc2c(c1)N(CC(=O)Nc1ccccc1F)C(=O)C(C)O2 (stereo not given)	2
O=C(NCCN1CCOCC1)c1c[nH]c2ccc(S(=O)(=O)N3CCOCC3)cc2c1=O	0
CCCCCCNC(=O)CCNC(=O)c1cc(OC)c(OC)c(OC)c1	-1
CCSc1nc2sc3c(c2c(=O)n1-c1ccccc1C)CCN(C)C3	-1
Cc1ccc([N+](=O)[O-])cc1NC(=O)CNC1CCCCC1	17*	TTR inh HuH7=-8;TTR up confirm=0
Cc1c(CC(C)C)nc(N)c(C#N)c1-c1ccccc1	0
CC(C)C[C@H](NC(=O)N1CC(=O)Nc2ccccc21)C(=O)N[C@@H](C(=O)O)c1ccccc1	0
O=S(=O)(NCCc1csc(-c2cccnc2)n1)c1cccc(F)c1	2
CCCCCn1nnnc1C1(C)Cn2nccc2C(=O)N1Cc1ccco1 (stereo not given)	2
COc1ccc(CCN=C(N)NS(=O)(=O)c2cccs2)cc1	3
SMILES	TTR transcr act	others
O=S(Cc1cc(Sc2ccccc2)nc(-c2ccccc2)n1)c1ccccc1 (stereo not given)	12*	TTR inh HuH7=12;TTR up confirm=-1
CC(C)C(NC(=O)[C@H](Cc1ccccc1)NC(=O)OCc1ccccc1)P(=O)(O)OC(Cc1ccccc1)C(=O)O (stereo not given in full)	1
NC(=O)C1CCN(c2ncc(Br)s2)CC1	5
COc1cc(-n2c(-c3ccccc3)n[nH]c2=S)c(OC)cc1Cl	0
CCCCOCCCNC(=O)C[C@@H]1C(=O)N(CCc2ccc(Cl)cc2)C2=CCCCC[C@]21C(=O)OC	2
CCn1c(SCC(=O)Nc2ccc(OC)cc2)nc2nc3c(cc2c1=O)CCCC3	-1
C/C(=N\Nc1ncc(Br)cn1)c1cccc([N+](=O)[O-])c1	14*	TTR inh HuH7=21*;TTR up confirm=-1
COC(=O)[C@]12C[C@H](CC(=O)NCC3CCCCC3)C(=O)N(Cc3ccco3)C1=C[C@H](C1CCCC1)O[C@@H]2C	1
COc1ccc([C@@H]2CC=C(C(=O)O)[C@H](c3ccccc3F)N2S(=O)(=O)c2ccccc2C)cc1	14*	TTR inh HuH7=16*;TTR up confirm=-1
Cc1nc(-c2cc(C#N)c(=O)[nH]c2C)cs1	16*	TTR inh HuH7=-12;TTR up confirm=1
CC(=O)c1ccc(NC(=O)NNS(=O)(=O)c2ccc(F)cc2)cc1	-1
CCCCSc1cc(=O)n(-c2ccccc2)nc1C(=O)OCC	10*	TTR inh HuH7=2;TTR up confirm=-1
Cc1ccc(CNC(=O)Cc2ccc(-c3ccccc3)cc2)cc1	13*	TTR inh HuH7=53*;TTR up confirm=-2
COc1ccc(C(=O)Nc2cc(Cl)c(Br)cc2C(=O)O)cc1	-2
Cc1ccc(N2C(=O)/C(=C/c3ccco3)SC2=S)cc1	-2
O=C(Cc1ccccc1)NN1C(=O)C2C3C=CC(C3)C2C1=O (stereo not given)	2
Cc1cccc(CNS(=O)(=O)c2ccc(-c3ccc(=O)[nH]n3)s2)c1	0
CCCCNC(=O)C[C@H]1C[C@@]2(C(=O)OC)C(=C[C@H](C(C)C)O[C@@H]2C2CC2)N(Cc2cccc3ccccc23)C1=O	-1
COc1ccc(C(=O)N2CCCc3ccccc32)cc1	6
